TR SRC2 fluor cs: Texas Red fluorescence interference in TRb-SRC2 counter-screen; Potency, µM (doses to about 106 µM), without a hit: top-dose fluorescence change, negative = quenching; AID 1479; 280,000 compounds, 0.29% hits; TRb/SRC2 Texas Red total fluorescence interference; active = well fitted curve in either direction with a large enough effect; inconclusive = small, poorly fitted or top-dose-only effect
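Human TRβ ligand-binding domain (0.6 uM) and Texas Red SRC2 peptide (20 nM) in Tris buffer with 1 uM T3 and 5% DMSO were incubated with pinned compound for 5 hr at ambient temperature. Total fluorescence was computed as S + 2P (555/632 nm).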
Tau fluor counter: counter-screen for tau fibril formation inhibitors; 280,000 compounds, 0.93% hits; tau K18 P301L Alexa594 fluorescence, heparin fibrillization; AID 1463; Potency, µM (titrated, usually from 57.7 µM), inactives show at the highest dose activity change, negative = decrease; note: nearly all actives have a fitted effect of over 55% in size
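Human K18 P301L tau (15 uM unlabeled plus 0.24 uM Alexa 594-labeled, final) in 100 mM sodium acetate pH 7 was mixed with compound and 20 uM heparin and incubated 6 hr at 37 C.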
TRb SRC2 PPI: disrupts binding of human TR beta to SRC2; P10828; TRbeta-SRC2 peptide binding, fluorescence polarization; receptor liganded with 1 µM T3; Potency, µM (top dose mostly 106 µM), inactives show at the top dose activity change, negative = inhibition, most hits filed as inhibitors; 280,000 compounds, 0.065% hits;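 note: plate controls were bound peptide for no effect and peptide without receptor for full effect; nearly all actives have a fitted effect of over 50% in size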
Target sequence (P10828 whole entry, looked up): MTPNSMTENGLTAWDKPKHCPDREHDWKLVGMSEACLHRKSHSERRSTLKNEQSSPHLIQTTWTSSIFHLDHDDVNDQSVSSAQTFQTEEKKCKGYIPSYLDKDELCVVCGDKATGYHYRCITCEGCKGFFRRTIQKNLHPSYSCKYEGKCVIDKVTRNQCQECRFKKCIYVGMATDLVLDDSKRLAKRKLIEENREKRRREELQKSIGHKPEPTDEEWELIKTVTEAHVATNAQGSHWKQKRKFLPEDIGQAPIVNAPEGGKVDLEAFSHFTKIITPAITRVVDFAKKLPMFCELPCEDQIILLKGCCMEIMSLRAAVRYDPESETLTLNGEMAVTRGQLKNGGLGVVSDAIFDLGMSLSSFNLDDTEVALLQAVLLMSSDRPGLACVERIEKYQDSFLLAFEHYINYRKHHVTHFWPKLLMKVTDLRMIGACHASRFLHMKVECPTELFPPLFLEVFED
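Fluorescence polarization of 20 nM Texas Red SRC2 peptide with 0.6 uM human TRb ligand-binding domain, in Tris buffer with 1uM T3 and 5% DMSO. Incubated 5 hr ambient; normalized to unbound and bound controls.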
Tau FP inhib: blocks human tau fibril formation measured by polarization | K18 P301L tau heparin fibrillization, Alexa594 FP, 6 h | Potency, µM (titrated, usually from 57.7 µM), for the others: at the highest dose activity, negative = inhibition, most hits filed as inhibitors | 280,000 compounds, 0.39% hits | AID 1468; note: nearly all actives have a fitted effect of over 55% in size
Target sequence (P10636 561-689 P618L limits assumed): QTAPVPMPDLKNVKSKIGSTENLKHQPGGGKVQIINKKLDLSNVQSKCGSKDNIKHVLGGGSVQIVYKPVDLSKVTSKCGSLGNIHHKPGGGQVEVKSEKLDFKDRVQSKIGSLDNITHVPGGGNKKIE
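Compound effects on tau fibrillization are measured by Alexa 594 fluorescence polarization (ex 555, em 632 nm). K18 P301L tau is used at 15 uM with 0.24 uM labeled tracer, and 20 uM heparin induces aggregation over 6 hr at 37 C.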
Tau ThT inhib: inhibitors of human tau fibril formation, thioflavin T binding; Potency, µM (series often up to 57.4 µM), for the others: at the top dose activity, negative = inhibition, usual class: inhibitors; P10636; 270,000 compounds, 2.1% hits; recombinant tau K18 P301L, heparin-induced fibrillization, ThT fluorescence; note: nearly all actives have a fitted effect of over 55% in size
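Using a mix of unlabeled (15 uM) and Alexa 594-labeled (0.24 uM) tau K18 P301L, heparin-triggered fibrillization over 6 hr at 37 C was scored by ThT fluorescence.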
* marks the source's active call; other numbers are inactive results; ? = inconclusive; / = no result given; [ ] = another dose, or the depositor's remark. Shown are actives, neighbours in structure and some others; about 3% of the full set was active somewhere. Unless noted, calls come from the whole dose curve; as a rule, active = well fitted curve in the direction sought with a large enough effect; inconclusive = small, poorly fitted or top-dose-only effect, or another doubt; inactive = no such curve, though single readings can be large; an effect the other way counts as inactive or inconclusive. Unless noted, % is set by controls: 0 for no effect and ±100 for the full control effect; potency is the fitted concentration of half-maximal effect.

SMILES	TR SRC2 fluor cs	Tau fluor counter	TRb SRC2 PPI	Tau FP inhib	Tau ThT inhib
O=C(NCCN1CCCC1)c1ccccc1Cl	-1%	-10%	1%	-2%	-8%
COc1cc(NS(=O)(=O)c2ccc(-c3cc(C)no3)cc2)cc(OC)c1	-2%	?	9%	?	-5%
CCN1C(c2ccccc2)=C(c2ccccc2)S/C1=C/C=C1\SC(=S)N(C)C1=O	18µM*[fluorescent]	3.2µM*[fluorescent]	?	-7%	?
CCCCn1c(/N=C/c2c[nH]c3ccccc23)nc2ccccc21	-8%	22µM*[quencher]	2%	?	-4%
COC1=C(Nc2ccc(OC)cc2)C(=O)c2ccccc2C1=O	-13%	?	-25%	?	11µM*
CC(C)c1ccc(C2CC(=O)N3CN(C)CSC3=C2C#N)cc1 (stereo unspecified)	0%	-20%	1%	-17%	28µM*
CCOC(=O)c1cccc(NC(=O)c2cc(S(=O)(=O)N3CCCC3)cn2C)c1	-16%	2%	-2%	-3%	8%
CC/C=C\C/C=C\C/C=C\C/C=C\C/C=C\CCCC(=O)O	-2%	2%	1%	-4%	-7%
CCCNC(=O)Cn1sc2nc(C)cc(C)c2c1=O	0%	-23%	-2%	16µM*	/
Cc1[nH]c2c(C)cccc2c1CCNC(=O)c1cc2ccccc2oc1=O	1%	?	0%	-5%	-18%
COc1cccc(Nc2nc(-c3ccc(O)cc3)cs2)c1	-7%	14µM*[quencher]	-3%	8%	11µM*
O=C1CCCC2=C1C(c1ccccc1)C1C(=O)c3ccccc3C1=N2 (stereo unspecified)	-1%	0%	2%	-4%	-4%
CCOc1ccc(C(=O)Nc2ccc3oc(-c4cccnc4)nc3c2)cc1	-2%	-6%	4%	-17%	?
Cn1c(=O)[nH]c(=O)n(C2CCCCC2)c1=O	0%[201 µM]	/	-3%[201 µM]	/	/
C/C(=N\NC(=O)c1cccc(N/N=C(\C)c2ccco2)c1)c1ccco1	-7%	-28%	-3%	15%	?
COc1cccc(C(=O)Nc2nc(-c3ccncc3)cs2)c1	-26%	-4%	?	10%	?
CC1(C)CNc2cc(N)ccc2S1	-2%	14µM*[quencher]	-14%	?	16µM*
C=CCC1C=CC(Oc2ccc(F)cc2C)C(CO)O1 (stereo unspecified)	-1%[11.2 µM]	0%[11.6 µM]	5%[11.2 µM]	4%[11.6 µM]	-3%[11.5 µM]
COC(=O)c1cccc(Nc2cc(C)nc(-c3ccccc3O)n2)c1	-4%	?	-2%	11µM*	?
CC(=O)OCCNc1cc(Sc2nc3ccccc3[nH]2)c2nonc2c1[N+](=O)[O-]	12%	-2%	6%	0%	0%
CCNc1cc(N2CCCC2)ccc1[N+](=O)[O-]	-4%	-13%	-7%	0%	11µM*
C/C=C/c1ccc(OCC(=O)O)c(OC)c1	-4%	-2%	-6%	-3%	-8%
Cn1cccc1/C=C1\SC(=Nc2ccc(O)cc2)NC1=O	-4%	?	2%	1%	4.5µM*
N#Cc1ccc2c(c1)NC(=O)C1CCCN21 (stereo unspecified)	-1%	-17%	-2%	?	20µM*
Cc1ccc(NC(=O)C(=O)NCC(c2cccnc2)N2CCc3ccccc3C2)cc1 (stereo unspecified)	-13%	-17%	-2%	-7%	?
SMILES	TR SRC2 fluor cs	Tau fluor counter	TRb SRC2 PPI	Tau FP inhib	Tau ThT inhib
Cc1ccc(C(=O)N/C(=C\c2ccc(-c3ccc([N+](=O)[O-])cc3)o2)C(=O)NC2CCS(=O)(=O)C2)cc1 (stereo unspecified)	-2%	?	-5%	9%	6.3µM*
CCCCN1/C(=C/c2ccc3ccccc3[n+]2CC)Sc2ccccc21	-1%	-1%	-3%	-7%	14µM*
CCC(C)NC(=O)c1ccc(-n2c(-c3ccccc3)cc3c2CCCC3)cc1 (stereo unspecified)	1.8µM*[quencher]	?	-13%	-1%	?
CCCCCCCCCCCCCCCC(=O)NCC(=O)O	-1%	-1%	1%	5%	-4%
Cc1ccc(S(=O)(=O)Nc2cc3c(cc2NCc2ccccc2)n(C)c(=O)n3C)c(C)c1	0%	?	-5%	?	18µM*
CC(=O)Nc1ccccc1-c1nc2ccccc2n(CC(=O)c2ccc(C)c(C)c2)c1=O	0%	3%	5%	-3%	3%
CC(C)(C)C(=O)Nc1sc(-c2ccccc2)cc1C(=O)O	-4%	-7%	-4%	15%	-14%
COc1ccc(S(=O)(=O)NCc2ccc3c(c2)cc(C)n3C)cc1	?	-14%	-24%	-6%	-18%
CC(=O)OC[C@@H]1O[C@H](C/C=N\O[C@@H](C)c2cc(-c3c(C)cc(C)cc3C)no2)C=C[C@@H]1OC(C)=O	0%[11.2 µM]	-8%[11.6 µM]	-3%[11.2 µM]	2%[11.6 µM]	-6%[11.5 µM]
COc1ccc(CCNC(=O)CCn2c(=O)c3ccccc3n(Cc3ccccc3)c2=O)cc1OC	-19%	-12%	7%	-19%	-9%
CCCCC(CC)C(=O)OCCOCCOCCOC(=O)C(CC)CCCC (stereo unspecified)	-3%[201 µM]	/	1%[201 µM]	/	/
O=C1[C@@H]2[C@H]3[C@H](O)[C@H](O)C/C(=N/OC[C@@H](O)COCc4ccco4)[C@H]3CC[C@H]2C(=O)N1c1ccc(F)cc1F	2%[11.2 µM]	-2%[11.6 µM]	-2%[11.2 µM]	-1%[11.6 µM]	-7%[11.5 µM]
CCCCCOc1ccc(/C=C/C(=O)Nc2sc(C)c(C)c2C(=O)OCC)cc1OC	5%	-23%	-10%	?	28µM*
CCC(=O)CC(NC(=O)OC)c1ccc(F)cc1 (stereo unspecified)	-1%[11.2 µM]	2%[11.6 µM]	0%[11.2 µM]	8%[11.6 µM]	3%[11.5 µM]
Oc1cccc(/C=N/Nc2cc(N3CCCC3)nc(N3CCCC3)n2)c1	1%	16µM*[quencher]	-27%	-1%	?
CCC(=O)[C@@]1(O)C(=O)N2C(=C3C(=O)OCCC31)N(Cc1ccccc1)C(C)=C(C(=O)OC)C2c1ccccc1 (stereo partly specified)	-1%[11.2 µM]	-10%[11.6 µM]	-1%[11.2 µM]	1%[11.6 µM]	-12%[11.5 µM]
Cc1ccc(NC(=O)c2ccc(NCCc3ccccc3)c([N+](=O)[O-])c2)cc1F	-2%	?	2%	-12%	?
CCOC(=O)/C(N=Nc1c(C)n(C)n(-c2ccccc2)c1=O)=C(\C)O	-1%	-8%	3%	-3%	-10%
O=C(CCc1ccccc1)NC(NC(=S)Nc1cccc(Cl)c1)C(Cl)(Cl)Cl (stereo unspecified)	0%	0%	-25%	14µM*	10%
O=C(/C(=C\c1ccccc1)c1nc2ccccc2[nH]1)c1ccc(Cl)cc1	1%	-24%	-1%	?	22µM*
CCN1/C(=N\N)c2cccc3cccc1c23	1%	?	1%	6%	7.9µM*
Nc1ccc(C(=O)NCC(=O)O)cc1	-2%	?	11%	?	32µM*
CCOC(=O)C1CCCN(C(=O)Cn2sc3nc(C)cc(C)c3c2=O)C1 (stereo unspecified)	-9%	-28%	-7%	25µM*	11µM*

Compound activity deposited in PubChem by National Center for Advancing Translational Sciences (NCATS).
